JMJD2A Tudor: blocks the human JMJD2A Tudor domain | hit rate 4.4% among 390,000 | Potency, µM (series often up to 114 µM), most hits filed as inhibitors | AID 504339 | AlphaScreen JMJD2A-Tudor / H3K4me3 peptide binding | O75164; also: nearly all actives have a fitted effect of over 50% in size
HP1b chromo inh: HP1-beta chromodomain-methylated histone interaction inhibition | AlphaScreen HP1-beta / biotin-H3K9me3 peptide binding | hit rate 0.56% among 390,000 | Potency, µM (doses to about 114 µM), most hits filed as inhibitors; also: nearly all actives have a fitted effect of over 70% in size
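AlphaScreen: HP1-beta (50 nM) preformed 30 min with biotin-H3(1-18)K9me3 peptide (50 nM) in PBS pH 7.4, 0.01% Tween-20. Compound added for 30 min at RT, then streptavidin donor/nickel chelate acceptor beads (10 ug/mL) for 30 min.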
CtBP-E1A blk: blocks the CtBP interaction with E1A; AlphaScreen GST-E1A/His-CtBP binding, 1536-well; hits give low values; activity change, % (no concentration beside the values); hit rate 0.49% among 340,000; AID 651724; in the data active = activity change below about -65%; inconclusive = mostly about -30% to -63%
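In 5 uL wells, 23 nL compound meets equimolar GST-E1A and His-CtBP (5X stock 125 nM each) for 2 h, 37 °C. Beads (5X, 50 ug/mL) then 1 h, 37 °C, dark.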
TDP1 block: TDP1 (human) enzyme inhibition; Potency, µM (top dose mostly 130 µM), actives largely listed as inhibitors; recombinant TDP1, AlphaScreen DNA substrate cleavage; hit rate 0.28% among 350,000; also: nearly all actives have a fitted effect of over 40% in size
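E. coli-derived human Tdp1, 1 nM final. Cpd preinc 15 min RT; substrate 15 nM final, 5 min RT; AS bead mix 10 ug/ml final, 10 min RT. Signal loss = tyrosine-FITC cleavage. No-enzyme wells = max signal.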
BAZ2B inh: BAZ2B (human) inhibition; Q9UIF8; AlphaScreen BAZ2B-H3K14Ac peptide displacement; Potency, µM (top dose mostly 114 µM), most hits filed as inhibitors; hit rate 4.4% among 360,000; also: nearly all actives have a fitted effect of over 60% in size
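Compounds, titrated to a top concentration of 110 uM, were incubated 30 min at room temperature with preformed BAZ2B/acetyl-K14 H3 peptide complex (50 nM each). Proximity signal was measured by AlphaScreen after 20 min with beads.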
Six1-Eya2 blk: blocks human Six1 binding to Eya2; Q15475+O00167; AlphaScreen GST-Six1/His-Eya2 binding, biochemical; hits give low values; activity change, % (test concentration not listed); hit rate 0.56% among 360,000; AID 651725; in the data active = activity change below about -65%; inconclusive = mostly about -30% to -63%
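Compounds are tested against tagged Six1 and Eya2 proteins bridged by glutathione donor and nickel acceptor beads; after a one-hour incubation at 37 °C without light, AlphaScreen emission is recorded.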
A number is an active result; – = inactive; ? = inconclusive; · = not tested or not shown; [ ] = remark or other dose. Only some compounds are listed: those with a hit (about 5.3% of all), similar ones and a draw of the others. Unless noted, calls follow the shape of the dose curve; as a rule, active = well fitted inhibition curve with a large enough effect; inconclusive = small, poorly fitted or top-dose-only effect; inactive = no such curve, though single readings can be large or run the other way.

SMILES	JMJD2A Tudor	HP1b chromo inh	CtBP-E1A blk	TDP1 block	BAZ2B inh	Six1-Eya2 blk
O=C(CN1C(=O)c2ccccc2C1=O)Nc1cccc(S(=O)(=O)Nc2ccccc2Cl)c1	–	–	-68.4	–	–	-67.8
Clc1ccc(OCCOCCNCc2ccccc2)cc1Cl	25µM	–	·	·	?	–
O=C(Nc1ccc(N2CCCC2)cc1)C(Cl)c1ccccc1 (stereo not drawn)	28µM	45µM	–	–	50µM	–
COc1ccccc1NS(=O)(=O)c1ccc(NC(C)=O)cc1	–	–	–	–	–	–
COc1ccc2nc(C)cc(SCC(=O)N/N=C/c3ccc(O)c(O)c3)c2c1	–	–	-72	–	?	-72
CCOc1ccc(S(=O)(=O)c2cn(Cc3ccccc3C)c3ccc(OC)cc3c2=O)cc1	–	–	·	–	–	·
COc1ccc(Cl)c2c1[nH]c1nc(SCc3cccnc3)nnc12	–	–	–	–	–	–
CCc1nnc(SC(CC)C(=O)NCCOC)c2cc3occc3n12 (stereo not drawn)	–	–	·	–	–	·
CCOc1cc(/C=C2\C(=O)N(Cc3ccc(C)cc3)C(C)=C2C(=O)OC)ccc1O	25.1µM	–	–	–	?	–
CCCn1cc(S(=O)(=O)c2ccc(Cl)cc2)c(=O)c2cc(OC)ccc21	22µM	–	–	–	?	–
CCOC(=O)c1nnn(-c2nc(N3CCCC3)nc(N3CCCC3)n2)c1-c1ccccc1	79µM	–	–	–	–	–
CCOC(=O)CSc1nc2cc(OC)ccc2cc1C#N	–	–	–	–	–	–
CN(C)c1ccc(NC(=S)c2ccc3ccccc3n2)cc1	–	–	·	–	2.51µM	–
Cc1cc(C)c2c(=O)n(CC(=O)Nc3ccc(Br)c(C)c3)sc2n1	2.5µM	?	–	·	?	–
COc1cccc(C2=Nn3c(nnc3-c3ccccc3C)SC2)c1	?	·	·	–	·	·
COCCNC(=O)c1ccc2c(c1)NC(=O)C(CS(=O)(=O)Cc1ccc(F)cc1Cl)N2 (stereo not drawn)	–	–	·	–	–	·
COc1cc(OC)c(NC(=O)Cn2cnc3sc(C)c(S(=O)(=O)N4CCN(C)CC4)c3c2=O)cc1Cl	–	?	·	–	–	·
C=CCOc1c(CNc2ccc3[nH]c(=O)[nH]c3c2)cccc1OC	45µM	?	–	–	–	–
Cc1ccc2nc3sc(C(=O)Nc4ccc(F)cc4)cc3cc2c1	39.8µM	–	·	10µM	?	·
CCCCCCNC(=O)Nc1ccc(S(=O)(=O)Nc2ccc(CCNC[C@H](O)COc3ccc(O)cc3)cc2)cc1	·	·	·	–	·	·
CC(=O)Nc1ccc(CN2CCCN(C)CC2)cc1	22.4µM	?	·	–	?	–
O=C1ON=C(c2ccccc2)/C1=C\c1ccco1	–	–	–	–	?	–
Cc1cc(OCCN2CCOCC2)ccc1C(C)C	14µM	?	–	·	50µM	–
NS(=O)(=O)c1ccc2c(c1)C1C=CCC1C(C1CC=CCC1)N2 (stereo not drawn)	?	–	–	–	50µM	–
COc1cc(-c2nnc(NC(=O)c3ccco3)o2)cc(OC)c1OC	?	–	–	·	79µM	–
SMILES	JMJD2A Tudor	HP1b chromo inh	CtBP-E1A blk	TDP1 block	BAZ2B inh	Six1-Eya2 blk
C=C(C)Cc1c(C)c(C#N)c2[nH]c3ccccc3n2c1=O	–	–	–	·	–	–
CCOC(=O)c1c(C)[nH]c(C(=O)OCc2ccccc2)c1C	–	–	–	–	–	–
COc1ccc2c(c1OC)C(=O)OC2CC(=O)c1ccc(O)cc1 (stereo not drawn)	–	–	–	–	–	–
COc1ccc(N2CCN(C(=O)Cn3cnc4sc(C)c(S(=O)(=O)N5CCCCC5)c4c3=O)CC2)cc1	–	–	·	–	–	·
O=C(NCCc1ccccc1)c1nnc(Cc2cccc(F)c2)o1	–	–	·	–	–	·
N#C/C(=C\c1cc(O)c(O)c(O)c1)C(N)=O	3.5µM	?	·	·	–	–
CCCn1c2ccccc2c2cnn(CC(=O)N(C)c3ccc(F)cc3)c(=O)c21	–	–	·	–	–	·

Bioassay records: PubChem BioAssay, National Center for Advancing Translational Sciences (NCATS)
